Results on 12 compounds are retold here after PubChem BioAssay (NCATS).

Records with an inconclusive call do not appear. The source made the active and inactive calls. Calls follow the shape of the dose curve; as a rule, active = well fitted cell-killing curve with a large enough effect; inconclusive = small, poorly fitted or top-dose-only effect; inactive = flat fitted curve, though single readings scatter.
% is scaled to controls: 0 for no effect and ±100 for the full control effect; potency is read from the fitted curve at half-maximal effect.

A short description of the assay: Cell Viability - LYMP2-021 (AID 974).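 Also: compound exposure lasts 24 hours at 37 °C; nearly all actives have a fitted effect of over 55% in size.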 As to conditions: LYMP2-021 lymphoblastoid cells viability; series mostly up to 92.2 µM; activity change, negative = cytotoxicity: at the top concentration. The source says:
NIH Chemical Genomics Center [NCGC]
NIH Molecular Libraries Screening Centers Network [MLSCN]
National Institutes of Environmental Health Sciences [NIEHS]
National Toxicology Program [NTP]
We have developed a 1536-well cell-based assay for quantitative high throughput screening (qHTS) against a number of cell lines to determine in vitro cytotoxicity of small molecules. This particular assay uses a human lymphoblastoid cell line (LYMP2-021) purchased from Coriell Institute for Medical Research.
NCGC Assay Protocol Summary:
The CellTiter-Glo luminescent cell viability assay (Promega) is a homogeneous method to measure the number of viable cells in culture. The end point readout of this assay is based on quantitation of intracellular ATP, an indicator of metabolic activity, using the luciferase reaction. Luciferase catalyzes the oxidation of beetle Luciferin to oxyluciferin and light in the presence of ATP. The luminescent signal is proportional to amount of ATP present.
Using the CellTiter-Glo luminescent cell viability assay, the amount of cellular ATP was measured in the lymphoblastoid cell line with complete culture medium following compound treatment for 24 hours. The assay was performed in opaque white Kalypsys 1536-well plates. In the screen, tetraoctylammonium bromide was used as positive control. Library compounds were measured for their ability to cause acute toxicity in the cell line, as reflected by a decrease in intracellular ATP levels, in a concentration-dependent manner. […] AC50 values were determined from concentration-response data modeled with the standard Hill equation.
qHTS protocol for CellTiter Glo lymphoblastoid cellular assay
[Step] [Parameter] [Value] [Description]
1. Reagent; 5 uL; 2500 lymphoblastoid cells/well
2. Time; 5 hr; 37 C incubation
4. Controls; 23 nL; Tetraoctylammonium bromide 6.4pM to 92 uM
5. Time; 24 hr; 37 C incubation
6. Reagent; 5 uL; CellTiter Glo reagent
7. Time; 30 min; Room Temperature
8. Detection; Luminescence; Viewlux plate reader
Keywords: cell viability, cytotoxicity, lymphoblastoid cell line, luminescence, NTPHTS, NTPHTS_NCGC, NIEHS, DSSTox, MLSMR, MLSCN, NIH Roadmap, qHTS, NCGC
`Oc1ccccc1-c1ccccc1`: the “activity change, negative = cytotoxicity” value was -5.34% (inactive). Regarding `NCC(O)c1ccc(O)cc1` (configuration not stated), the “activity change, negative = cytotoxicity” value was 1.37% (inactive). Regarding `CC(COc1ccccc1)N(CCCl)Cc1ccccc1` (configuration not stated), the Potency is 50.1 µM (active). With `CCCC(C)(COC(N)=O)COC(=O)NC(C)C` (configuration not stated), the “activity change, negative = cytotoxicity” value was -3.3% (inactive). Same read-out and setting: to `CNCC(O)c1ccc(O)cc1` (configuration not stated) belongs -5.11% (inactive); to `c1ccc2c(c1)Nc1ccccc1S2`, -0.791% (inactive); to `OCCOc1ccccc1`, -1.16% (inactive). For `C[C@]12C/C(=C/O)C(=O)C[C@@H]1CC[C@@H]1[C@@H]2CC[C@@]2(C)[C@H]1CC[C@]2(C)O`, the Potency was 63.1 µM (active).

As to `N[C@@H](Cc1ccc(N(CCCl)CCCl)cc1)C(=O)O`, the Potency was 39.8 µM (active). As to `Oc1ccc(Cl)cc1Cc1ccccc1`, the “activity change, negative = cytotoxicity” value is -6.12% (inactive). Regarding `CCOP(=S)(OCC)Oc1cc(C)nc(C(C)C)n1`, the “activity change, negative = cytotoxicity” value is -13.3% (inactive). As to `CC(=O)Oc1ccccc1C(=O)Nc1ncc([N+](=O)[O-])s1`, the Potency is 39.8 µM (active).
